Measured values: PubChem BioAssay (NCATS)
“And” between values parts separate entries of the source, which are not always exact repeats. Equal values may be shown once. Records with an inconclusive call do not appear. More than one record can exist for a structure, and the calls need not agree. The source made the active and inactive calls. Calls come from the whole dose curve; as a rule, active = well fitted inhibition curve with a large enough effect; inconclusive = small, poorly fitted or top-dose-only effect; inactive = flat fitted curve, though single readings scatter.

Tests used:
[1] = system: JCK; test: qHTS profiling for inhibitors of Plasmodium falciparum proliferation (AID 504749); note: potency is the fitted concentration of half-maximal effect; conditions: P. falciparum in erythrocytes, SYBR Green DNA, 72 h; series mostly up to 28.7 µM
Method in brief: (§1)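 Each compound contacts P. falciparum-infected red blood cells for 72 h at 37 C; lysis buffer (Tris, EDTA, saponin, Triton X, SYBR Green I) is added and fluorescence measured next morning; values normalized to controls.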

[2] = system: N140; test: as above; conditions: P. falciparum in erythrocytes, SYBR Green DNA, 72 h; series mostly up to 28.7 µM
Method in brief: as §1

[3] = system: P93_24; test: as above; conditions: P. falciparum in erythrocytes, SYBR Green DNA, 72 h; series mostly up to 28.7 µM
Method in brief: as §1

[4] = system: P94_40; test: as above; conditions: P. falciparum in erythrocytes, SYBR Green DNA, 72 h; series mostly up to 28.7 µM
Method in brief: as §1

[5] = system: PAD; test: as above; conditions: P. falciparum in erythrocytes, SYBR Green DNA, 72 h; series mostly up to 28.7 µM
Method in brief: as §1

[6] = system: PC15; test: as above; conditions: P. falciparum in erythrocytes, SYBR Green DNA, 72 h; series mostly up to 28.7 µM
Method in brief: as §1

[7] = system: PC26; test: as above; conditions: P. falciparum in erythrocytes, SYBR Green DNA, 72 h; series mostly up to 28.7 µM
Method in brief: as §1

[8] = system: PC49; test: as above; conditions: P. falciparum in erythrocytes, SYBR Green DNA, 72 h; series mostly up to 28.7 µM
Method in brief: as §1

[9] = system: SC27B; test: as above; conditions: P. falciparum in erythrocytes, SYBR Green DNA, 72 h; series mostly up to 28.7 µM
Method in brief: as §1

[10] = system: TAB109; test: as above; conditions: P. falciparum in erythrocytes, SYBR Green DNA, 72 h; series mostly up to 28.7 µM
Method in brief: as §1

[11] = system: TAB113; test: as above; conditions: P. falciparum in erythrocytes, SYBR Green DNA, 72 h; series mostly up to 28.7 µM
Method in brief: as §1

[12] = system: TAB165; test: as above; conditions: P. falciparum in erythrocytes, SYBR Green DNA, 72 h; series mostly up to 28.7 µM
Method in brief: as §1

[13] = system: CRL-7250; test: Cytotoxic Profiling of Annotated Libraries Using Quantitative High-Throughput Screening (AID 1296008); conditions: Five cell lines viability, CellTiter-Glo ATP luminescence, 48-72 h; max response: stronger effect = lower value; note: potency is the fitted concentration of half-maximal effect; for max response: % is set by controls: 0 for no effect and ±100 for the full control effect
Method in brief: (§2)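 Cells exposed to compounds for 48 or 72 hr at 37 degrees Celsius. Viability read as ATP-coupled luminescence with CellTiter-Glo after 10 min at room temperature.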

[14] = system: HEK293; test: as above; conditions: Five cell lines viability, CellTiter-Glo ATP luminescence, 48-72 h; max response: stronger effect = lower value
Method in brief: as §2

[15] = system: HaCat; test: as above; conditions: Five cell lines viability, CellTiter-Glo ATP luminescence, 48-72 h; max response: stronger effect = lower value
Method in brief: as §2

[16] = system: KB-3-1; test: as above; conditions: Five cell lines viability, CellTiter-Glo ATP luminescence, 48-72 h; max response: stronger effect = lower value
Method in brief: as §2

[17] = system: NIH3T3; test: as above; conditions: Five cell lines viability, CellTiter-Glo ATP luminescence, 48-72 h; max response: stronger effect = lower value
Method in brief: as §2

[18] = system: HACAT; test: qHTS assay to identify novel small-molecules to repurpose for Merkel cell carcinoma treatment (AID 1296009); conditions: MCC and control cell lines, CellTiter-Glo viability, 72 h; at 44.8 µM (top of the series) unless noted
Method in brief: (§3)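 Dose-response viability screen; 72 hr exposure at 37 degree celsius; CellTiter-Glo added, 10 min room temperature, luminescence read; RLUs scaled between no-cell and DMSO wells.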

[19] = system: W2; test: qHTS profiling for inhibitors of Plasmodium falciparum proliferation (AID 504749); note: potency is the fitted concentration of half-maximal effect; conditions: P. falciparum in erythrocytes, SYBR Green DNA, 72 h; series mostly up to 28.7 µM
Method in brief: as §1

[20] = system: HEK293T; test: qHTS assay to identify novel small-molecules to repurpose for Merkel cell carcinoma treatment (AID 1296009); conditions: MCC and control cell lines, CellTiter-Glo viability, 72 h; at 44.8 µM (top of the series) unless noted
Method in brief: as §3
Note: nearly all actives have a fitted effect of over 60% in size.

CCC(C)(C)c1ccc(CC(C)CN2C[C@@H](C)O[C@@H](C)C2)cc1 (some centres not stated)
inactive: Potency [1] | Potency [2] | Potency [3] | Potency [4] | Potency [5] | Potency [6] | Potency [7] | Potency [8] | Potency [9] | Potency [10] | Potency [11] | Potency [12] | max response [13] 0.576% | outcome [13] | max response [14] -0.508% and -3.77% | outcome [15] | max response [16] 0.53% and -5.13% | max response [17] 3.97% and -6% | outcome [18]

COc1cc2c(Nc3ccc(Br)cc3F)ncnc2cc1OCC1CCN(C)CC1
active: Potency [2] 2.51 µM | Potency [3] 2 µM | Potency [4] 2.82 µM | Potency [5] 2.24 µM | Potency [6] 7.08 µM | Potency [9] 2.82 µM | Potency [10] 2.24 µM | Potency [11] 2.24 µM | Potency [12] 3.55 µM | Potency [19] 3.38 µM | Potency [13] 18.7 µM | Potency [14] 26.4 µM | Potency [15] 7.31 µM | Potency [17] 5.9 µM and 5.17 µM
inactive: outcome [13] | max response [14] -4.93% | max response [15] 0.174% | max response [16] -19.6% | outcome [17]

CC(C(=O)O)c1ccc2c(c1)CC(=O)c1ccccc1S2 (configuration not stated)
inactive: max response [13] -3.49% and 3.11% | outcome [13] | max response [14] -0.0676% and -6.42% and 0.0288% | max response [15] -2.2% and 1.58% | outcome [15] | max response [16] -3.77% | outcome [16] | max response [17] 4.16% and -0.0725% | outcome [17] | outcome [18]

Cc1nnc(C(=O)NC(C)(C)c2nc(C(=O)NCc3ccc(F)cc3)c(O)c(=O)n2C)o1
inactive: max response [13] 1.7% and -8.84% | outcome [13] | max response [14] -1.41% and 1.54% and -3.51% | max response [15] -1.85% and 3.43% | outcome [15] | max response [16] -0.518% and 8.61% | max response [17] -3.12% and 2.12% | outcome [17] | outcome [18]

CC(C)OC(=O)OCOP(=O)(CO[C@H](C)Cn1cnc2c(N)ncnc21)OCOC(=O)OC(C)C
inactive: max response [13] -6.19% | outcome [13] | max response [14] -4.37% | outcome [14] | outcome [15] | outcome [16] | max response [17] -4.05% and -25.8% | outcome [18] | outcome [20]

CC1=NN(c2ccccc2)C(=O)C1
inactive: Potency [1] | Potency [2] | Potency [3] | Potency [4] | Potency [5] | Potency [6] | Potency [7] | Potency [8] | Potency [9] | Potency [10] | Potency [11] | Potency [12] | max response [13] -10.4% and -10.5% | outcome [13] | max response [14] -7.12% and -3.41% and -4.46% | max response [15] -6.55% | outcome [15] | max response [16] 3.2% | outcome [16] | max response [17] 2.82% | outcome [17] | outcome [18]

CCCN[C@H]1CCc2nc(N)sc2C1
inactive: Potency [1] | Potency [2] | Potency [3] | Potency [4] | Potency [5] | Potency [6] | Potency [7] | Potency [8] | Potency [9] | Potency [10] | Potency [11] | Potency [12] | Potency [19] | max response [13] 0.673% | outcome [13] | outcome [14] | max response [15] 3.55% | outcome [15] | max response [16] 5.22% and 4.84% | max response [17] 4.11% and -1.47% | outcome [18] | outcome [20]

CC(C)(Sc1cc(C(C)(C)C)c(O)c(C(C)(C)C)c1)Sc1cc(C(C)(C)C)c(O)c(C(C)(C)C)c1
active: Potency [19] 4.05 µM
inactive: Potency [1] | Potency [2] | Potency [3] | Potency [4] | Potency [5] | Potency [6] | Potency [7] | Potency [8] | Potency [9] | Potency [10] | Potency [11] | Potency [12] | max response [13] -4.36% | outcome [13] | max response [14] 2.23% | outcome [14] | max response [15] 0.994% | outcome [15] | max response [16] -10.8% and 4.75% | max response [17] 1.18% | outcome [17] | outcome [18] | outcome [20]

Cc1cc(NS(=O)(=O)c2ccc(N)cc2)no1
inactive: max response [13] -8.57% | outcome [13] | max response [14] 1.33% and -5.68% | outcome [15] | max response [16] -10.1% | outcome [16] | max response [17] -3.95% | outcome [17] | outcome [18]

C[C@]12C=CC(=O)C=C1CC[C@@H]1[C@@H]2C(=O)C[C@@]2(C)[C@H]1CC[C@]2(O)C(=O)CO
inactive: Potency [1] | Potency [2] | Potency [3] | Potency [4] | Potency [5] | Potency [6] | Potency [7] | Potency [8] | Potency [9] | Potency [10] | Potency [12] | Potency [19] | max response [13] 2.58% | outcome [13] | max response [14] -4.32% and 0.184% | max response [15] -8.77% and -10.7% | max response [16] 9.07% and 4.76% | max response [17] -5.75% | outcome [17]
